From PubChem BioAssay
This is a sample that favours compounds with a hit; in the whole collection about 3.4% have one here.
TWEAK-Fn14 inh: inhibitors of TWEAK-Fn14 interaction signaling; 360,000 compounds, 2% hits; AID 1159606; TWEAK-stimulated Fn14 reporter cells, luciferase luminescence, 8 h; inhibition, % at 10 µM; in the data active means inhibition above about 50%
HIF-2a inh: HIF-2a inhibition | 360,000 compounds, 0.72% hits | AID 624352 | 786-0 RCC cells HIF-2a reporter, luciferase luminescence, overnight | inhibition, % at 18.8 µM;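 active means inhibition of the luminescence signal of 40% or more relative to plate controls, in a single-dose primary screen at 18.75 µM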
TROY NFkB inh: inhibitors of TROY-dependent NF-kB signaling | Q293 LMP1-TROYcd NF-kB luciferase reporter, 4 h | inhibition, % at 10 µM | 360,000 compounds, 0.98% hits;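 active means compounds whose plate-normalised and pattern-corrected inhibition of the luciferase reporter signal at the single screening dose is 50% or more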
Shn3 inh set2: inhibitors of Schnurri-3 3'UTR reporter in osteoblasts; Clone20 osteoblast Shn3 3'UTR firefly luciferase, 24 h; inhibition, % at 12.5 µM; 360,000 compounds, 0.52% hits;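 active means mean inhibition of at least 75% with every replicate also reaching 75%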
TRPM1 prom inh: reduces MITF-dependent TRPM1 promoter luciferase signal. SK-MEL-5 TRPM1 promoter luciferase, 24 h. inhibition, % at 12.5 µM. 330,000 compounds, 0.83% hits. AID 488899;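 active means mean inhibition across replicates of 60% or more, whatever share of single replicates reaches that level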
EBV LMP1 NFkB: Epstein-Barr LMP1 NF-kappaB reporter inhibition. LMP1-induced NF-kappaB luciferase reporter cells, luminescence. 350,000 compounds, 0.69% hits. inhibition, % at 12.5 µM. AID 504558; in the data active means inhibition above about 41%
Large screens that a line does not name were inactive.

COc1ccccc1N(Cc1ccccc1)S(=O)(=O)c1cccc(C(=O)Nc2ncccc2C)c1	none
CN1CCN(C(=O)C2=C[C@@H](C(C)(C)C)C[C@@H](OCc3ccc(CO)cc3)O2)CC1	EBV LMP1 NFkB 55
CC(=O)Oc1ccc(OC(C)=O)c(SCCCCCCl)c1	TWEAK-Fn14 inh 76.0, Shn3 inh set2 95.0
CC(=O)N1c2ccc(S(=O)(=O)NCC3CCC(C(=O)Nc4cccc(C)n4)CC3)cc2CC1C (stereo unspecified)	TWEAK-Fn14 inh 58.8
O=C(/C=C/c1ccc2c(c1)OCO2)Nc1nc(-c2ccccc2)cs1	TWEAK-Fn14 inh 87.7, TROY NFkB inh 61.5
CCOC(=O)c1c(NC(=O)c2c(C(=O)O)cccc2[N+](=O)[O-])sc2c1CCCC2	none
O=C(O)c1cccc(Nc2nc(N3CCOCC3)nc(N3CCOCC3)n2)c1	none
O=C(OCC(=O)N1CCc2ccccc21)c1n[nH]c(=O)c2ccccc12	none
COc1ccc(/C=C2\C(=O)NC(=O)c3ccccc32)cc1OC	none
Fc1cccc(-c2cc3nc4c(c(N5CCC6(CC5)OCCO6)n3n2)CCCC4)c1	TWEAK-Fn14 inh 54
Cc1cccc(C)c1NC(=O)Nc1nc(C(N)c2ccccc2Cl)cs1 (stereo unspecified)	none (no result: TRPM1 prom inh, EBV LMP1 NFkB)
Cc1ccsc1C(=O)OC1CCOC1=O (stereo unspecified)	none
Cc1ccnc(NC(=O)c2ccc(C(=O)c3ccccc3)cc2)c1	TWEAK-Fn14 inh 88, TROY NFkB inh 61, EBV LMP1 NFkB 50
CN1CCc2c(sc3nc(SCC(=O)N4CCOCC4)n(-c4ccc(Cl)cc4)c(=O)c23)C1	none
Cc1cccc(NC(=S)N/N=C/c2ccc([N+](=O)[O-])s2)c1	none
CN(C)C(=O)c1cccc(-c2cnc3c(NC=O)cc(-c4cccc(C(F)(F)F)c4)cn23)c1	TWEAK-Fn14 inh 63.4 (no result: TRPM1 prom inh, EBV LMP1 NFkB)
C=CCNc1ncnc2c1ncn2[C@H]1CN(CCOC)C[C@@H](CO)O1	none (no result: TRPM1 prom inh, EBV LMP1 NFkB)
COc1cccc(N2CCN(c3nc(-c4ccccc4C)cc(=O)[nH]3)CC2)c1	none
CCC(C)C(N)C1=NC(C(=O)N[C@@H](CC(C)C)C(=O)N[C@H](CCC(=O)[O-])C(=O)N[C@H](C(=O)N[C@H]2CCCCNC(=O)[C@H](CC(N)=O)NC(=O)[C@@H](CC(=O)[O-])NC(=O)[C@H](Cc3cnc[nH]3)NC(=O)[C@@H](Cc3ccccc3)NC(=O)[C@H]([C@@H](C)CC)NC(=O)[C@@H](CCCN)NC2=O)[C@@H](C)CC)CS1.[Zn+2] (stereo partly specified)	none
CCOC(=O)NC(=O)/C(C#N)=N\Nc1ccc(Cl)cc1	none
O=C(c1ccco1)N1CCN(C(=S)Nc2ccc(F)c(Cl)c2)CC1	none
O=C(Nc1ccc2c(c1)OCCO2)C1CCN(S(=O)(=O)c2ccc(Br)s2)CC1	TWEAK-Fn14 inh 51.3
CCOC(=O)C(=Cc1ccc(Br)cc1)C(=O)OCC	TWEAK-Fn14 inh 59.5
Cc1cccc(C(=O)N2CCN(c3ccc(C(F)(F)F)cn3)CC2)c1C	EBV LMP1 NFkB 45
c1ccc(CSc2nnc(-c3cccnc3)o2)cc1	none (no result: TROY NFkB inh)
COc1ccc2nc(C)cc(SCC(=O)N/N=C/c3ccc(O)cc3O)c2c1	Shn3 inh set2 87
CCCCOc1ccc2c(c1)/C(=C(\C(Cl)=C(Cl)Cl)[N+](=O)[O-])N2	EBV LMP1 NFkB 44.4
CNC[C@@H]1Oc2cc(Br)ccc2S(=O)(=O)N([C@@H](C)CO)C[C@H]1C	none (no result: TRPM1 prom inh)
CCOC(=O)c1ccc(NC2=CC(=O)C(=O)c3ccccc32)cc1	TRPM1 prom inh 75.5
COc1ccc2[nH]c3c4c(ccc3c2c1)C(=O)C=CC4=O	TWEAK-Fn14 inh 72, HIF-2a inh 80, Shn3 inh set2 96, TRPM1 prom inh 79
CCOC(=O)C(=O)Cc1cccnn1	none
COc1ccc(Cl)cc1NC(=O)c1noc(C)c1[N+](=O)[O-]	none
NC1(C#Cc2ccc3c(=O)c4ccccc4sc3c2)CCCCC1	TWEAK-Fn14 inh 81.4
CC12CCC(=O)C=C1CCC1C2C(O)CC2(C)C(c3csc(N)n3)CCC12 (stereo unspecified)	Shn3 inh set2 86
CCCS(=O)(=O)NC(=O)C1(C)CCN1C(=O)Cc1ccc(Cl)cc1Cl (stereo unspecified)	none (no result: TRPM1 prom inh, EBV LMP1 NFkB)
CCOc1ncccc1C(=O)Nc1cccc(S(=O)(=O)N2CCCCC2)c1	none
CN(C)S(=O)(=O)c1ccc(N2CCCC2)c(C(=O)N2CCN(S(=O)(=O)c3ccccc3F)CC2)c1	none
COc1ccc(N/C(N)=N/c2nc(C)cc(=O)[nH]2)cc1	EBV LMP1 NFkB 86
Cc1ccccc1/C=N/NC(=O)c1ccc(-n2cnnn2)cc1	none
CC(C)c1ccc(-n2c(-c3ccccc3)c[n+]3c2CCc2ccccc2-3)cc1	TWEAK-Fn14 inh 84.2, TROY NFkB inh 58.9, TRPM1 prom inh 88.4
O=[N+]([O-])c1cccc(N/N=C/c2cccc(O)c2O)c1	none
Oc1ccc(/C=N/Nc2nc(N3CCCC3)nc(N3CCCC3)n2)cc1O	Shn3 inh set2 92.6
COc1ccc([C@H]2C[C@@H](n3cc(COC(=O)c4ccccc4)nn3)[C@H](O)CN2C(=O)C2CCCCC2)cc1	none (no result: TRPM1 prom inh)
COc1ccc(CCN(/C=C2\Sc3ccccc3C2=O)C(C)=O)cc1OC	TROY NFkB inh 56.4 (no result: Shn3 inh set2, TRPM1 prom inh, EBV LMP1 NFkB)
CCc1ccc(/C=C2/SC(=S)N(CCC(=O)NCCCN3CCOCC3)C2=O)cc1	none
CCCCOc1cccc(/C=C(\C#N)C(=O)NC2CC2)c1	none
Clc1ccc(-c2ccnc(Oc3ccc4ccccc4c3)n2)cc1	EBV LMP1 NFkB 57
COc1cc(C(=O)NCC(c2ccco2)N2CCc3ccccc3C2)cc(OC)c1OC (stereo unspecified)	none
CC(Oc1ccc(Br)cc1)C(=O)Nc1nc(-c2ccccn2)cs1 (stereo unspecified)	TROY NFkB inh 61.2, TRPM1 prom inh 67.2
CCOC(=O)c1sc(NC(=O)CSc2n[nH]c(-c3ccc(Cl)cc3Cl)n2)c(C#N)c1C	TROY NFkB inh 63
COc1cc(-c2cnc3c(NC=O)cc(-c4cccc(C(F)(F)F)c4)cn23)cc(OC)c1OC	TWEAK-Fn14 inh 75.1 (no result: TRPM1 prom inh, EBV LMP1 NFkB)
Cc1ccc(-c2csc3ncnc(Nc4ccc(C(=O)O)cc4)c23)cc1	none (no result: Shn3 inh set2)
O=c1cc(-c2ccccc2)nc2c(-c3ccccc3)c(C(F)(F)F)[nH]n12	TROY NFkB inh 56 (no result: TRPM1 prom inh, EBV LMP1 NFkB)
CCC(C)c1ccc(S(=O)(=O)N2CCN(C(=O)COc3ccc4c(C)cc(=O)oc4c3)CC2)cc1 (stereo unspecified)	TWEAK-Fn14 inh 57.6 (no result: TROY NFkB inh)
COc1ccc(C(=O)NCCn2cc(SCC(=O)N3CCOCC3)c3ccccc32)cc1	TROY NFkB inh 66.9
O=C(NCc1ccco1)C1CCN(C(=O)c2ccc(Cl)cc2)CC1	none
CN(C1=C(NC(=O)c2ccccc2)C(=O)c2ccccc2C1=O)C1CCS(=O)(=O)C1 (stereo unspecified)	TRPM1 prom inh 103
N#CC1=C2N=C(N)c3c(sc4c3CCCCC4)N2C2=C(C(=O)CCC2)C1c1ccccc1 (stereo unspecified)	TROY NFkB inh 54.0
CC1(C(=O)NS(=O)(=O)c2ccc3c(c2)CCO3)CCN1C(=O)c1ccccc1CCc1ccccc1 (stereo unspecified)	none (no result: TRPM1 prom inh, EBV LMP1 NFkB)
Nc1ccc2nc(-c3ccc(N)c(Cl)c3)[nH]c2c1	none
